# Experimental data reported in PubChem BioAssay (NCATS).
# Several values for one entry are separate records, joined by “and”; a condition that tells them apart may be missing. Equal values may be shown once. Unmarked numbers belong to inactive results. Records with an inconclusive call do not appear. Where a call stands in place of a potency, no number is given. Activity calls are given as the source filed them. Unless noted, the call rests on the fitted dose curve; in most records, active means well fitted curve in the direction sought with a large enough effect; inconclusive means small, poorly fitted or top-dose-only effect, or another doubt; inactive means no such curve, though single readings can be large; an effect the other way counts as inactive or inconclusive.
# Assays:
# [1] = target: Nuclear receptor subfamily 1 group I member 2 (Rattus norvegicus) (UniProt Q9R1A7); test: qHTS assay for small molecule activators of the rat pregnane X receptor (rPXR) signaling pathway (AID 651751; call rule not given here); details: rPXR reporter cells, luciferase (One-Glo), 24 h
# [2] = qHTS assay for small molecule activators of the human pregnane X receptor (PXR) signaling pathway (AID 720659; call rule not given here); details: DPX-2 HepG2 CYP3A4-luciferase, 24 h; series mostly up to 92.3 µM
# astro = test: Drug repurposing screens with cells derived from glioblastoma tumor samples (AID 1345199); details: viability, ATP luminescence, 48 h; series mostly up to 45.9 µM; further: nearly all actives have a fitted effect of over 40% in size; further: potency means the concentration at half of the fitted maximal effect
# Procedure, shortened: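 Four patient lines of CD133+ GBM neurospheres were screened at several concentrations; hits were retested in those lines plus three slower-growing GBM lines, using 48-hour treatment and ATP-based viability.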
# [3] = qHTS assay to identify inhibitors of the type 1 interferon - major histocompatibility complex class I in skeletal muscle: Counter screen cell viability and HiBit confirmation (AID 1347412); details: iHSKM muscle cells + IFN-b, HiBiT or CellTiter-Glo, 24 h; Potency: HiBiT; Viability, at 45.9 µM (top of the series); further: nearly all actives have a fitted effect of over 60% in size; further: potency means the concentration at half of the fitted maximal effect
# Source text: Assay Submitter (PI): Travis B. Kinder Ph.D. & James Inglese Ph.D. Assay Development and Screening Technology Laboratory (ADST) National Center for Advancing Translational Sciences (NCATS), Rockville, MD National Institute of Health (NIH), Bethesda, Maryland Idiopathic inflammatory myopathies, collectively referred to as myositis, are a group of rare autoimmune diseases characterized by skeletal muscle inflammation, weakness, and usually accompanied by systemic pathologies of the skin, lungs, or vasculature. Current immunosuppressive therapies and glucocorticoids are often not curative and are accompanied by harsh side effects, especially in children with juvenile myositis. We initiated a drug repurposing and development program to identify more targeted, less toxic therapeutics to treat myositis. […] We conducted quantitative high throughput screening on 6,576 compounds (4,679 unique) through a series of cell-based assays to identify those that inhibit the IFN-stimulated expression of MHC class I in muscle precursor cells (myoblasts). […] After 24 hrs of treatment, cells were assayed by either Nano-Glo HiBiT Lytic Detection System (Promega) or CellTiter Glo (Promega), and luminescence measured by a ViewLux 1430 Ultra HTS (Perkin Elmer). […]
# Sequence of Nuclear receptor subfamily 1 group I member 2 (Rattus norvegicus) (Q9R1A7 whole entry, looked up): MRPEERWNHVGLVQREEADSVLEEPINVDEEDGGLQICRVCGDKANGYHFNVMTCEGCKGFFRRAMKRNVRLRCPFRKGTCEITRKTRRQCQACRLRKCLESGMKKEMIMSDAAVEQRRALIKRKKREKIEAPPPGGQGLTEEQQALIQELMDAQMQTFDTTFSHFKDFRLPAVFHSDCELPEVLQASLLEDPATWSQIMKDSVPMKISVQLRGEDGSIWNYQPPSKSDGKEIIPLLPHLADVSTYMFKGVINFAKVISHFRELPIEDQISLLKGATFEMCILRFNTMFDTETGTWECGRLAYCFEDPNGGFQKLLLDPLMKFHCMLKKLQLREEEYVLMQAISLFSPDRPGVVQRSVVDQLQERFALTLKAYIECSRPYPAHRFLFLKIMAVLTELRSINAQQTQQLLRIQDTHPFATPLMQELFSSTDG
compound,measurement,setting,value
CCCCCCCCOc1ccc(C(=O)c2ccccc2)c(O)c1,max response,[1],-1.61%
same,outcome,[2],inactive
C[C@H]1O[C@@H](O[C@H]2CC[C@@]3(C)[C@H](CC[C@@H]4[C@@H]3C[C@@H](O)[C@]3(C)[C@@H](C5=CC(=O)OC5)CC[C@]43O)C2)C[C@H](O)[C@@H]1O[C@H]1C[C@H](O)[C@H](O[C@H]2C[C@H](O)[C@H](O[C@@H]3O[C@H](CO)[C@@H](O)[C@H](O)[C@H]3O)[C@@H](C)O2)[C@@H](C)O1,Potency,astro,316 nM (active)
same,Potency,[3],198 nM (active)
CC(C)Nc1cccnc1N1CCN(C(=O)c2cc3cc(NS(C)(=O)=O)ccc3[nH]2)CC1,Potency,astro,inactive
FC(F)(F)C(F)(F)C(F)(F)C(F)(F)C(F)(F)C(F)(F)C(F)(F)C(F)(F)Br,Potency,astro,inactive
CC1(C)OC[C@@H]2O[C@@]3(C(=O)O)OC(C)(C)O[C@H]3[C@@H]2O1,Potency,astro,inactive
same,max response,[1],0.338%
same,outcome,[2],inactive
O=C(NC1CCN(CCc2c[nH]c3ccccc23)CC1)c1ccccc1,Potency,astro,inactive
CCOc1ccccc1C(N)=O,Potency,astro,inactive
same,max response,[1],2.38%
same,outcome,[2],inactive
Cc1cc(CC(=O)O)c(C)n1-c1ccc(Cl)cc1,Potency,astro,inactive
CCCCCCCCCCCCCC(=O)OC(C)C,Potency,astro,inactive
same,max response,[1],2.24%
same,outcome,[2],inactive
COc1cc([C@H]2Oc3cc([C@H]4Oc5cc(O)cc(O)c5C(=O)[C@@H]4O)ccc3O[C@@H]2CO)ccc1O,outcome,[2],inactive
COc1ccc(C(=O)c2ccccc2)c(O)c1,Potency,astro,inactive
same,max response,[1],7.56% and 2.38%
C#C[C@]1(O)CC[C@H]2[C@@H]3CCC4=CC(=O)CC[C@@H]4[C@H]3CC[C@@]21CC,Potency,astro,inactive
CC1=C(C(=O)O)N2C(=O)[C@@H](NC(=O)[C@H](N)c3ccccc3)[C@H]2SC1,Potency,astro,inactive
same,Potency,[3],inactive
CCCCOC(=O)CC(CC(=O)OCCCC)(OC(C)=O)C(=O)OCCCC,Potency,astro,inactive
same,max response,[1],12%
Oc1c(Cl)cc(Cl)c(Cl)c1Cc1c(O)c(Cl)cc(Cl)c1Cl,Potency,astro,4470 nM (active)
same,outcome,[2],inactive
